HIV Env fusion: blocks HIV Env-driven cell-cell fusion; HeLa-JRFL Env/CEM21 cell fusion, luciferase; inhibition, % at 12.3 µM; 1.1% of 360,000 active;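 active means mean replicate inhibition score of at least 50 and every replicate individually at or above 50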;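 further: 0% = plate neutral controls and 100% = maraviroc near 300 nM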
NSD2 inh: inhibitors of human histone methyltransferase NSD2; NSD2 peptide methylation, AlphaScreen, 120 min; O96028; 0.54% of 310,000 active; AID 743445; inhibition, % at 12.5 µM; in the data active means inhibition above about 50%
F508del corr: CFTR F508del correction in bronchial cells | activity (quench increase), % at 7.58 µM | CFBE cells, YFP halide quenching; stimulated with forskolin plus potentiator P3; % fluorescence drop versus neutral controls | 0.36% of 350,000 active;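 active means mean added fluorescence quench of at least 8% versus neutral control, with both replicates also reaching 8%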;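 further: cells transiently co-express mutant CFTR-F508del with the halide-sensitive YFP; corrector assay measuring rescue of mutant channel to the surface after 24 h compound exposure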
ALR H2O2 inh: human ALR oxidase inhibition via reduced H2O2; inhibition, % (no concentration beside the values); purified ALR, DTT oxidation, H2O2 HRP-luminol luminescence; 3.8% of 290,000 active;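 active means mean replicate inhibition above about 79%, with every replicate also reaching it, limit read from the data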
CASP6 VEID inh: blocks human caspase-6 cleavage activity; purified caspase-6, Z-VEID-R110 cleavage fluorescence; inhibition, % at 12.5 µM; 0.53% of 350,000 active;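 active means mean inhibition across replicates at least about 35%, with every replicate also reaching that limit, limit read from the data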;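 further: 0% = median of neutral control wells and 100% = no fluorescence left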
PglD inh: inhibitors of Campylobacter jejuni PglD acetyltransferase | purified PglD enzyme, DTNB colorimetric CoA detection | inhibition, % at 12.5 µM | 0.098% of 360,000 active | AID 602405; in the data active means inhibition above about 16%, passing the limit was not always enough
* hit, by the source's call; ? = inconclusive; / = not tested or not shown; [ ] = dose if it differs, or a comment. Shown are actives, neighbours in structure and some others; about 4.1% of the full set was active somewhere.

SMILES | HIV Env fusion | NSD2 inh | F508del corr | ALR H2O2 inh | CASP6 VEID inh | PglD inh
CCC(=O)N[C@H]1C=C[C@H](CC(=O)NCc2ccc(OC)cc2)O[C@H]1CO | -13[16.7 µM] | / | 0 | / | -3 | 0
C#CCn1c(S(=O)(=O)Cc2ccc(C)cc2)nc(-c2ccccc2)c1-c1ccccc1 | 146* | 4 | / | -2 | / | -3
COc1cc(N(C(C)=O)c2ccc(O)cc2)c2ncccc2c1 | 3 | -4 | 0 | / | 4 | -2
COc1ccc2c(c1)CC(C)C/C2=N\NC(=O)c1ccco1 (configuration not stated) | 15 | -1 | 3 | -3 | 1 | /
Cc1cc(C(=O)N2CCCC(N3CCN(c4cccc(Cl)c4)CC3)C2)no1 (configuration not stated) | -11 | 2 | 0 | 80* | 0 | -3
Nc1[nH]nc2nc(N3CCOCC3)nc(-c3ccccc3)c12 | 67* | -2 | / | 46 | / | 7
O=C(Nc1nc(-c2ccccn2)cs1)c1ccc(Cl)s1 | 30 | / | 5 | 87* | -4 | 3
COc1ccc([C@@H]2CC(=O)c3c(O)cc(O)cc3O2)cc1O | -53 | / | -1 | 3 | 4 | 0
COc1ccc(C(=O)CCC(=O)N2CCN(c3ccc(C)cc3)C(C)C2)cc1 (configuration not stated) | 5 | 4 | -2 | 99* | -6 | -8
CCCCN1C(=O)/C(=C/C=C2\Oc3ccccc3N2CC)SC1=S | 0 | 2 | 17* | / | 0 | -4
CC1CCC2(CC1)NC(=O)N(CC(=O)N(Cc1ccccc1)C(C)(C)C)C2=O (configuration not stated) | 3 | -3 | -1 | 0 | -1 | -2
COc1cc2oc(-c3ccc(O)cc3)cc(=O)c2c(OC)c1O | -17 | 1 | -2 | / | / | -1
Cc1ccccc1-c1nc2c3ccccc3nc(=S)n2[nH]1 | 1 | 3 | -1 | / | 0 | 2
COc1ccccc1S(=O)(=O)N[C@H]1C=C[C@H](CC(=O)N2CCOCC2)O[C@@H]1CO | -12[16.7 µM] | / | -1 | / | -5 | 4
C=C(C)CNC(=S)N/N=C/c1ccc(N2CCOCC2)cc1 | -4 | -1 | 0 | ? | 17 | /
CN(C)c1ccc(C2N(c3ccc(F)cc3)C(=O)C3CCCN32)cc1 (configuration not stated) | -13 | / | 0 | 97* | -1 | -1
COc1ccc(CC(=O)Nc2nc3ccccc3s2)cc1S(=O)(=O)N1CCOCC1 | -5 | 4 | / | -4 | / | -1
Cc1cc(-c2ccccc2)nc2cc(C(=O)NCc3ccco3)nn12 | -92 | / | 2 | 93* | 23 | 2
O=C(CC1SC(=O)NC1=O)Oc1ccc(/C=N/NC(=O)c2ccccc2O)cc1 (configuration not stated) | -5 | 6 | 0 | 99* | 3 | /
CCOc1ccc(NC(=O)CSc2nncc(=O)[nH]2)cc1 | -6 | -3 | 0 | 99* | 3 | -2
C[C@H]1CCCCO[C@@H](CN(C)S(=O)(=O)c2ccc(F)cc2)[C@@H](C)CN([C@@H](C)CO)C(=O)c2cc(NC(=O)Nc3cccc4ccccc34)ccc2O1 | / | / | -2 | / | 0 | /
COc1ccc(-c2cn(CC[C@H]3CC[C@H](NC(=O)Nc4ccc(F)cc4)[C@@H](CO)O3)nn2)cc1 | / | / | 1 | / | 1 | /
Cn1c(NCc2c(O)ccc3ccccc23)nc2ccccc21 | 71* | 1 | / | 18 | / | /
Cc1ccc(S(=O)(=O)N(C)C[C@@H]2OCCCC[C@H](C)Oc3ccc(NS(=O)(=O)c4ccccc4)cc3C(=O)N([C@H](C)CO)C[C@H]2C)cc1 | -44[16.7 µM] | / | 2 | / | -2 | 3
COc1cc2c(C#CCCO)c(-c3ccsc3)oc(=O)c2cc1OC | -15 | / | 14* | -1 | -1 | 1
SMILES | HIV Env fusion | NSD2 inh | F508del corr | ALR H2O2 inh | CASP6 VEID inh | PglD inh
COc1ccc2c3c([nH]c2c1)[C@@H](CO)N(C(=O)Nc1ccc(F)cc1)CC31CCN(S(=O)(=O)c2cccc(F)c2)CC1 | 48[16.7 µM] | / | 6 | / | 1 | /
COc1ccc(-c2cc(C(F)(F)F)nc(SCC(=O)NCc3cccs3)n2)cc1 | 56* | 0 | / | -2 | / | 3
COCCCn1c(=O)/c(=C\c2cccc(OC)c2OC)s/c1=C(/C#N)C(=O)Nc1ccc(C(=O)O)cc1 | 5 | 19 | 0 | 98* | 11 | -2
COC(=O)c1c(NC(=O)CN2CCN(Cc3ccc4c(c3)OCO4)CC2)sc(C)c1C | 19 | 24 | / | 97* | / | 3
O=C(CSc1nc2ccccc2s1)Nc1ccc(Cl)c(C(=O)O)c1 | 11 | 19 | 3 | 99* | 8 | /
COCCn1c(SCC(=O)Nc2ccccc2OC)nc2ccccc2c1=O | 11 | -1 | 2 | 0 | -1 | -5
CCOc1ccc(N2C(=O)CSC2c2ccncc2)cc1 (configuration not stated) | -27 | 1 | / | 100* | / | -2
C[C@@H]1CN([C@@H](C)CO)C(=O)c2cc(NS(=O)(=O)c3ccccc3)ccc2O[C@@H](C)CCCCO[C@H]1CN(C)C(=O)Nc1ccc(C(F)(F)F)cc1 | / | / | 0 | / | -2 | /
O=S(=O)(c1ccccc1)N1C[C@H]2[C@@H](c3ccccc31)[C@H](CO)N2Cc1ccccc1 | / | / | 2 | / | 3 | 4
COc1cccc(/C=N/NC(=O)c2c(-c3ccccc3)noc2C)c1O | / | / | / | 45 | / | /
CN1CCN(C(=O)/C=C/c2ccc([N+](=O)[O-])o2)CC1 | -102 | 1 | -2 | / | 1 | -2
Cc1nc(SCc2cccc(F)c2)[nH]c(=O)c1C#N | 8 | -7 | / | 84* | / | 4
CCC(=O)N1C[C@H](C)[C@@H](OC)CN(C)C(=O)c2ccc(NC(=O)Nc3ccc(Cl)cc3)cc2OC[C@@H]1C | / | / | 3 | / | 1 | /
O=S(=O)(Nc1ccccc1)c1cccc2nsnc12 | 15 | -1 | 1 | -7 | 36* | -3
CCOC(=O)C1CCCN(Cc2nc(N)nc(Nc3ccc(Cl)cc3)n2)C1 (configuration not stated) | / | 7 | / | 0 | / | 6
COc1cc(-c2c(-c3cc(OC)c(OC)c(OC)c3)noc2C)ccc1F | 68* | / | -3 | 2 | -2 | /
CN1CCc2c(sc(NC(=O)c3cc(Cl)sc3Cl)c2C(N)=O)C1 | / | / | 2 | 97* | -2 | -1
C[C@H]1CN([C@@H](C)CO)C(=O)c2c(c3ccccc3n2C)-c2ccccc2CO[C@H]1CN(C)C(=O)CCC(F)(F)F | 63*[16.7 µM] | / | 2 | / | -2 | 3
Cc1cc(C)c(NC(=O)CSc2nc(=O)n(CCN3CCOCC3)c3c2CCCC3)c(C)c1 | 0 | -4 | -5 | 12 | 0 | 7
COC(=O)C1=C(C)N(Cc2cccc(C(F)(F)F)c2)C(=NCc2ccc(OC)cc2)NC1c1ccc(F)cc1 (configuration not stated) | 2 | / | 1 | / | 8 | /
CN(NC1CC(=O)N(c2ccccc2)C1=O)c1ccccc1 (configuration not stated) | 28 | 21 | / | 97* | / | /
CCN(C[C@H]1N[C@@](CC)(C(=O)OC)[C@H]2C(=O)N(Cc3ccccc3)C(=O)[C@@H]12)S(=O)(=O)c1ccc(C(C)(C)C)cc1 | 58* | / | -4 | / | 4 | -9
C/C=C/c1ccc(C2[C@@H]3CN(S(=O)(=O)c4ccccc4C)C[C@H]2N3)cc1 (some centres not stated) | / | / | -1 | / | -1 | /
COCC(=O)Nc1ccc2c(c1)C(=O)N(C)[C@@H]1CC[C@@H](CC(=O)NCc3ccccc3F)O[C@@H]1CO2 | 0[16.7 µM] | / | -1 | / | 1 | 1

Bioassay records (PubChem)
